In assay [1] the target is T1, Tyrosine-protein kinase receptor TYRO3 (Homo sapiens) (UniProt Q06418).
T1 sequence (whole entry): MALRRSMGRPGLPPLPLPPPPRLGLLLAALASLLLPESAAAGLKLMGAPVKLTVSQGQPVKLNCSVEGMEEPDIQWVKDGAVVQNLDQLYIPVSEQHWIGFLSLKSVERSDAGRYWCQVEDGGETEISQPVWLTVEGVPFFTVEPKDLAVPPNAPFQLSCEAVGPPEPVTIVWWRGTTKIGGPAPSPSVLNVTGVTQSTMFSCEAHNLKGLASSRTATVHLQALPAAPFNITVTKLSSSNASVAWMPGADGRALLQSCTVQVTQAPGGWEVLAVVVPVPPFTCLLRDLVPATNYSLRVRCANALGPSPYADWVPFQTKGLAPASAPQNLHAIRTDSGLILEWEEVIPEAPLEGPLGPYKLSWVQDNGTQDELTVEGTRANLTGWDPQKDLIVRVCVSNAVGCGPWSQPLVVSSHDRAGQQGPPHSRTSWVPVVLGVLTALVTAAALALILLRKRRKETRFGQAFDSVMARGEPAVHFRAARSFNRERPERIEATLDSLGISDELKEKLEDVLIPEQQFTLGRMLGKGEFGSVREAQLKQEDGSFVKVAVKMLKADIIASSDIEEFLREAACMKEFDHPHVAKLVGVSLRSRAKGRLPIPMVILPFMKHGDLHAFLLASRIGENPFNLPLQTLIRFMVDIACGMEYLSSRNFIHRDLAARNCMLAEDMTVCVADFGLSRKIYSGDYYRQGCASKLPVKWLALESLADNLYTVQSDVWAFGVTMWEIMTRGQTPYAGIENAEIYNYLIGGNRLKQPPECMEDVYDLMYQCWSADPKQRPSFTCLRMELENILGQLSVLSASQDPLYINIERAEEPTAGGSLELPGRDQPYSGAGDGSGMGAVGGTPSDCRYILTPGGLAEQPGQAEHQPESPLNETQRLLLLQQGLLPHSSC
Conditions: at 1 µM.

The target of assay [2] is Tyrosine-protein kinase Yes (Homo sapiens) (UniProt P07947). Conditions: at 0.1 µM.
Assay [3] shares this target. Conditions: at 1 µM.
Assay [4] deals with T2, Tyrosine-protein kinase ZAP-70 (Homo sapiens) (UniProt P43403).
T2 sequence (whole entry): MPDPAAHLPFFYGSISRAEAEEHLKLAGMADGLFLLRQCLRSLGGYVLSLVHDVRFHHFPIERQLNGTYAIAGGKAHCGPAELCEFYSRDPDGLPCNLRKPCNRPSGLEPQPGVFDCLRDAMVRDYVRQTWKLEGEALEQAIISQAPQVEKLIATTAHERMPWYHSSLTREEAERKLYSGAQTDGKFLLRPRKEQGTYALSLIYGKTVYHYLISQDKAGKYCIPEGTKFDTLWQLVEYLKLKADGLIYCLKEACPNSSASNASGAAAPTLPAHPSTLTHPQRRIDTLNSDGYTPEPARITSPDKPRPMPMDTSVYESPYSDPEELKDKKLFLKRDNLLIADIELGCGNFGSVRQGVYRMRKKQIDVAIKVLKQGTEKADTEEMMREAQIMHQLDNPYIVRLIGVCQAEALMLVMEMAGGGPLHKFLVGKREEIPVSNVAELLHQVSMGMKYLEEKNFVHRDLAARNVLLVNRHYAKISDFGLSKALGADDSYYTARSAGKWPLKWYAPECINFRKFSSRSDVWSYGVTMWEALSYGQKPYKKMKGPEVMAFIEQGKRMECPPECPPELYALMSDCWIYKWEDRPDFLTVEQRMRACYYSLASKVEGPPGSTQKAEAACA
Conditions: at 0.1 µM.

Assay [5] deals with T2, Tyrosine-protein kinase ZAP-70 (Homo sapiens). Conditions: at 1 µM.
Assay [6] addresses Serine/threonine-protein kinase B-raf (Homo sapiens) (UniProt P15056). Conditions: at 0.1 µM.
The target is the same in assay [7]. Conditions: at 1 µM.
Assay [8] relates to Serine/threonine-protein kinase B-raf (Homo sapiens), P15056 [V600E]. Conditions: at 0.1 µM.
The test system is the same in assay [9]. The note with it: at 1 µM.
Assay [10] deals with RAF proto-oncogene serine/threonine-protein kinase (Homo sapiens) (UniProt P04049). Conditions: at 0.1 µM.
The target is the same in assay [11]. Conditions: at 1 µM.
Assay [12] addresses T3, Interleukin-1 receptor-associated kinase 4 (Homo sapiens) (UniProt Q9NWZ3).
T3 sequence (whole entry): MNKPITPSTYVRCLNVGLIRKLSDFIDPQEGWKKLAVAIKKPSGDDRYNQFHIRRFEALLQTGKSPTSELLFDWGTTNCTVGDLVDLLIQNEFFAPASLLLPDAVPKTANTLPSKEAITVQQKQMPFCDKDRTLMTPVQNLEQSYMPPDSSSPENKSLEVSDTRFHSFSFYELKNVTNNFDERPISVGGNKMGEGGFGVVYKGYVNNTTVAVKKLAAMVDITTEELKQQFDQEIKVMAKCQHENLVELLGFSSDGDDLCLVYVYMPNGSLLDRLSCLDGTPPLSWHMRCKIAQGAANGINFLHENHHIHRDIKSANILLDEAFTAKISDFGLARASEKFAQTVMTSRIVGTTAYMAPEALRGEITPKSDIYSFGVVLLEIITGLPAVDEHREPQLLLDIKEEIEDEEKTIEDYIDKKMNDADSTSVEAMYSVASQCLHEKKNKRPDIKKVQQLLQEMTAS
Conditions: at 0.1 µM.

Assay [13] concerns the target T3, Interleukin-1 receptor-associated kinase 4 (Homo sapiens). The note with it: at 1 µM.
Assay [14] concerns the target Leucine-rich repeat serine/threonine-protein kinase 2 (Homo sapiens) (UniProt Q5S007). Conditions: at 0.1 µM.
Assay [15] has the same target. The note with it: at 1 µM.
The subject of assay [16] is Leucine-rich repeat serine/threonine-protein kinase 2 (Homo sapiens), Q5S007 [G2019S]. The note with it: at 0.1 µM.
Assay [17] has the same test system. Conditions: at 1 µM.

The structures appear in SMILES notation.

RAF proto-oncogene serine/threonine-protein kinase (Homo sapiens), sequence (P04049 whole entry): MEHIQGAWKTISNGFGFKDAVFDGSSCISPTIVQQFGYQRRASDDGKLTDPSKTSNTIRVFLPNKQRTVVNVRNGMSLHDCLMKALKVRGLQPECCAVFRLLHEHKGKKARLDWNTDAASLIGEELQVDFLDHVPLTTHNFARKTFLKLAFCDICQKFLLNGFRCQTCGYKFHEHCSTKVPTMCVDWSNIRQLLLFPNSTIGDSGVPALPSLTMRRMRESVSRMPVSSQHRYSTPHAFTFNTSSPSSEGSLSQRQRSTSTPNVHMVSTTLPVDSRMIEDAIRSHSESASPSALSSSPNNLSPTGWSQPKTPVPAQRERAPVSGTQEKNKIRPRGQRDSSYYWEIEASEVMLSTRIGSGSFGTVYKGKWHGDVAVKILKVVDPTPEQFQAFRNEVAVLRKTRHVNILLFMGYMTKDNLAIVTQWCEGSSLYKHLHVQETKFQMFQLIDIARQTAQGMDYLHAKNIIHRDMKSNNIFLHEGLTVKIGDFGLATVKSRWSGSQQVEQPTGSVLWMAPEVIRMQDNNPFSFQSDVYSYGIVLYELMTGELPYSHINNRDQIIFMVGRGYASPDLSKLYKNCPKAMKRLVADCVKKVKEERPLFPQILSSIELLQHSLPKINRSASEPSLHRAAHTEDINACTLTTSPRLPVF
Leucine-rich repeat serine/threonine-protein kinase 2 (Homo sapiens), Q5S007 [G2019S], sequence (Q5S007 whole entry G2019S): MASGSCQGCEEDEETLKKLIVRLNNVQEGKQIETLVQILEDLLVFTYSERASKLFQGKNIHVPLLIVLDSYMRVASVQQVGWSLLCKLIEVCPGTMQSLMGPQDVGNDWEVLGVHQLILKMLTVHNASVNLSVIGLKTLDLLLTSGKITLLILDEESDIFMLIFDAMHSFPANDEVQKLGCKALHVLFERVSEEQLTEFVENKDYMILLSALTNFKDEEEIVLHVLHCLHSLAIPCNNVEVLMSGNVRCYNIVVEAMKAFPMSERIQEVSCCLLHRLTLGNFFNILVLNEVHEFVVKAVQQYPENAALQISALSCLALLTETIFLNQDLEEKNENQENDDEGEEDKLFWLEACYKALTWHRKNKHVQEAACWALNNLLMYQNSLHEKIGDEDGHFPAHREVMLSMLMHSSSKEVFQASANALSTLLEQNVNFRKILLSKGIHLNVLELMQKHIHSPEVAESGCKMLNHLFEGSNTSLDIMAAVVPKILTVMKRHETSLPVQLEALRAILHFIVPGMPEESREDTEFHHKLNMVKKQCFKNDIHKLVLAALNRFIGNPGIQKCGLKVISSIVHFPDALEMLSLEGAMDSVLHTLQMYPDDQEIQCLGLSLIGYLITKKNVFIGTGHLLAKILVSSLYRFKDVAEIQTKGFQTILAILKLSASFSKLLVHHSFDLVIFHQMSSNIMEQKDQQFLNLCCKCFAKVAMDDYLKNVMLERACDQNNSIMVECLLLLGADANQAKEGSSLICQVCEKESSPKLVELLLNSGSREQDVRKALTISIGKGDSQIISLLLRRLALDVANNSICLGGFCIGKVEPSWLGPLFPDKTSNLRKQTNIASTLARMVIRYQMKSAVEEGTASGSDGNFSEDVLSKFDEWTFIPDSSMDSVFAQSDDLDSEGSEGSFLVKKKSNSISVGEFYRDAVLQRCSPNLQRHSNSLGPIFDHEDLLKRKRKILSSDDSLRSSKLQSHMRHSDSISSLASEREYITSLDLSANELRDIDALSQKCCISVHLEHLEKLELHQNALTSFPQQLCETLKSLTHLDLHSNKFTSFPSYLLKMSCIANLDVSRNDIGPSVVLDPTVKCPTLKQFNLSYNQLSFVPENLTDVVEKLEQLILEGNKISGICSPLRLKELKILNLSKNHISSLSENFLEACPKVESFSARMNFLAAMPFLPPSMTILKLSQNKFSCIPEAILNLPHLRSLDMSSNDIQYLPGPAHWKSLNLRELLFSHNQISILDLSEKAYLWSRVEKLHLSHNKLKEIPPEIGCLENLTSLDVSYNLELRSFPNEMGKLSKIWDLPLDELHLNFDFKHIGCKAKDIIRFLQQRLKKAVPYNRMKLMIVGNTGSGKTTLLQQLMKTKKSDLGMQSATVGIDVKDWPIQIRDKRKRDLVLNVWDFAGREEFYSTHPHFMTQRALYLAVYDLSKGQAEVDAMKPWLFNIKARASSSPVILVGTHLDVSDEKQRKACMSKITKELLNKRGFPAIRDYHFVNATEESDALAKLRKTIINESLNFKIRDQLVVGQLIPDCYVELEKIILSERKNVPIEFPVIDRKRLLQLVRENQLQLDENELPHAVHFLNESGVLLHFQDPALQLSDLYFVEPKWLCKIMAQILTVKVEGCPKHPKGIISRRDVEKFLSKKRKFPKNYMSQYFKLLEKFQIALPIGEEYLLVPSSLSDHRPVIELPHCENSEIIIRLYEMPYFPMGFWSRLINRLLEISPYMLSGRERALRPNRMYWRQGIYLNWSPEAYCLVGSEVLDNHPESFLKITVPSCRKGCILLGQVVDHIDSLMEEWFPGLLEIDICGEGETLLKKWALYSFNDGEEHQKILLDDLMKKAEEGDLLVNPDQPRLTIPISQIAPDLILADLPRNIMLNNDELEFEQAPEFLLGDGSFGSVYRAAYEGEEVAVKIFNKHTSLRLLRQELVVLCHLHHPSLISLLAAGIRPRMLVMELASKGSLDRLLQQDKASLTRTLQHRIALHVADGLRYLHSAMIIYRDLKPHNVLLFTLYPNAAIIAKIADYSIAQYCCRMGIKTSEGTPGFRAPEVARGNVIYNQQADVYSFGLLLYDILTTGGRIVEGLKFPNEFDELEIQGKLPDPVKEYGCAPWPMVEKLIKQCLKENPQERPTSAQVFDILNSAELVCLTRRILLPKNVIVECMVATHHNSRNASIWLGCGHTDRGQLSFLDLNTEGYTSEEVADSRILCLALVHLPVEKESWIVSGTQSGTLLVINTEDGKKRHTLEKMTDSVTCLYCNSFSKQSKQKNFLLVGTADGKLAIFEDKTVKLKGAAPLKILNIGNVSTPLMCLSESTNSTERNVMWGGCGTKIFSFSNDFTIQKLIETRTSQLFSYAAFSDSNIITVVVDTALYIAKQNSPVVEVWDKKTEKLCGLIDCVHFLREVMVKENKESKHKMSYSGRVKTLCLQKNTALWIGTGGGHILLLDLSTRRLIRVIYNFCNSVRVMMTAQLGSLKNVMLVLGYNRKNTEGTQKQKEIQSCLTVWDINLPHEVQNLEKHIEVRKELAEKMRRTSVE
Serine/threonine-protein kinase B-raf (Homo sapiens), sequence (P15056 whole entry): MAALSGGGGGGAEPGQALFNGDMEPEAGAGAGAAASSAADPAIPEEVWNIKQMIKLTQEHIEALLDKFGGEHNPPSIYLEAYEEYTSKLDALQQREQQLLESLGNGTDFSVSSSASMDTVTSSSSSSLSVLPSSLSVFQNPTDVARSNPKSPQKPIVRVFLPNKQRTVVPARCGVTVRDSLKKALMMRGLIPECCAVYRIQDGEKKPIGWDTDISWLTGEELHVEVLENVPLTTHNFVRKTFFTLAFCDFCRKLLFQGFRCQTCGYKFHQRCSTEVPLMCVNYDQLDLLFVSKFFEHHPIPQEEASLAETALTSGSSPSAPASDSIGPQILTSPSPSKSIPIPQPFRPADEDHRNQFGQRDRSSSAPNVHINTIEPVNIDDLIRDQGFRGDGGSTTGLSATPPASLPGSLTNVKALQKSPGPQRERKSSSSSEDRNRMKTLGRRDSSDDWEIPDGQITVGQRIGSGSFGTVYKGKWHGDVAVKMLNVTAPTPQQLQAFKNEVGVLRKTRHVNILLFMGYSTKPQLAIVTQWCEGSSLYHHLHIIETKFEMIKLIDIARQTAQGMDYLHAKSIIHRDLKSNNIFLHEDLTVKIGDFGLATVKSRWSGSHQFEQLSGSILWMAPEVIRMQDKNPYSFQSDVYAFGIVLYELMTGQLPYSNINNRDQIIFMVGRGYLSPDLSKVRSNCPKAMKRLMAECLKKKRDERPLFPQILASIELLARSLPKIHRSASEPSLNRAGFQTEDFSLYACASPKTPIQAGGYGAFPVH
Tyrosine-protein kinase Yes (Homo sapiens), sequence (P07947 2-543 limits assumed): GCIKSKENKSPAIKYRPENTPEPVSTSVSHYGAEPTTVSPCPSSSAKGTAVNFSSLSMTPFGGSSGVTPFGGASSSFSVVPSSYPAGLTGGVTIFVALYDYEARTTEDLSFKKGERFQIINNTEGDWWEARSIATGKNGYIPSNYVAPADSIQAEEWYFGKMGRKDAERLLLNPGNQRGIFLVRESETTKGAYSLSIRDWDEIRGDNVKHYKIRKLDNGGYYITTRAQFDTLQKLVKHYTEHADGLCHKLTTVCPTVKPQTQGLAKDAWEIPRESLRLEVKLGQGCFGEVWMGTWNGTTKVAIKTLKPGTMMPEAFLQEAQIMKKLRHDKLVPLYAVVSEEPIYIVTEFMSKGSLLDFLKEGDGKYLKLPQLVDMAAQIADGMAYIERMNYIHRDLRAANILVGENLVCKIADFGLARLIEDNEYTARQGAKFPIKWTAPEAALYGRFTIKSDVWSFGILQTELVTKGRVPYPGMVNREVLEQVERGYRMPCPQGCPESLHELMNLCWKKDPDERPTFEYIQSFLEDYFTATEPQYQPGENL
Serine/threonine-protein kinase B-raf (Homo sapiens), P15056 [V600E], sequence (P15056 whole entry V600E): as the sequence (P15056 whole entry) above, with V600E counted along it
Leucine-rich repeat serine/threonine-protein kinase 2 (Homo sapiens), sequence (Q5S007 whole entry): as the sequence (Q5S007 whole entry G2019S) above, with S2019G counted along it

As usually defined, the inhibition is the drop in the measured response relative to a control, in per cent. As for `CS(=O)(=O)CCNCc1ccc(-c2ccc3ncnc(Nc4ccc(OCc5ccccc5)c(C(F)(F)F)c4)c3c2)o1`, the inhibition in [1] came out at 6.25%; in [2], 2.85%; in assay [3] it was 7.92%; in assay [4], 0.47%; in [5], 2.41%; in assay [6], 5.9%. The inhibition in assay [7] stood at 4.19%; in assay [8] it was 3.97%; in assay [9] it was 3%; in assay [10], 1.81%; in [11], 0.04%; in assay [12], 0.72%. For the same compound, the inhibition in [13] amounted to 1.09%; in assay [14] it was 2.22%; in assay [15] it was 4.18%; in assay [16], 4.54%; in assay [17], 5.03%.
In the case of `NS(=O)(=O)c1ccc(Nc2ncc(-c3ccccc3)o2)cc1`, the inhibition in assay [1] was determined as 4.49%; in assay [2], 3.4%; in assay [3], 7.73%; in assay [4], 2.88%; in [5] it was 2.94%; in assay [6] it was 5.82%. The inhibition was 8.2% in assay [7]; 6.65% in [8]; 6.08% in assay [9]; -0.15% in assay [10]; -4.28% in assay [11]; -2.68% in assay [12]. Also, the inhibition in assay [13] was 1.92%; in assay [14] it was 3.47%; in [15] it was 15%; in [16], 5.15%; in assay [17], 19.4%.
As to `CCCN(CCS(C)(=O)=O)Cc1ccc(-c2ccc3ncnc(Nc4ccc(OCc5cccc(F)c5)c(Cl)c4)c3c2)o1`, the inhibition in assay [1] worked out at 1.99%; in assay [2], 1.86%; in assay [3], 8.75%; in [5], 1.73%; in [6], 3.07%; in assay [7] it was 3.72%. Besides, the inhibition is 3.15% in [8]; 3.85% in [9]; 1.57% in assay [10]; -0.27% in assay [11]; -3.12% in assay [12]; 0.98% in [13]. Also, the inhibition in [14] is 3.72%; in assay [15], 4.95%; in assay [16], 4.3%; in assay [17] it was 6.74%.
Take `CCNC(=O)O[C@H]1CN[C@H](C#Cc2cc3ncnc(Nc4ccc(OCc5cccc(F)c5)c(Cl)c4)c3s2)C1`: the inhibition is 1.4% in [1]; 1.68% in [2]; -0.6% in [3]; -3.39% in [4]; -3.28% in [5]; 4.28% in assay [6]. Besides, the inhibition in assay [7] is 4.49%; in assay [8], 2.44%; in assay [9], 2.23%; in assay [10] it was -0.64%; in assay [12] it was -5.34%; in [13], 6.03%. For the same compound, the inhibition came out at 3.12% in assay [14], 4.18% in assay [15], 2.44% in assay [16] and 6.88% in [17].
Regarding `CNC(=O)c1cccc(C#Cc2cncnc2Nc2ccc(OCc3cccc(F)c3)c(Cl)c2)c1`, the inhibition in assay [1] is 1.74%; in assay [2], 2.71%; in assay [3], 4.41%; in assay [4], 2.49%; in assay [5], -0.96%; in [6], 0.05%. For the same compound, the inhibition is 2.22% in [7]; 0.09% in [8]; 1.59% in assay [9]; 2.66% in [10]; -1.34% in [11]; -3.89% in [12]. Further, the inhibition in [13] was 0.26%; in assay [14], 0.02%; in assay [15], 3.48%; in [16], -1.1%; in assay [17], 3.49%.
Regarding `COc1cccc(-c2c[nH]c3c(N/N=C/c4ccncc4)ncnc23)c1`, the inhibition in assay [1] worked out at 38%; in [2], 19.6%; in assay [3], 65.2%; in assay [4], 1.26%; in [5], 1.55%; in assay [6], 3.1%. The inhibition in assay [7] was 11%; in assay [8] it was 3.98%; in assay [9], 11.2%; in [10], 2.82%; in assay [12] it was -2.59%; in [13] it was 5.06%. In addition, the inhibition came to 4.34% in assay [14], 14% in [15], 5.22% in assay [16] and 25.9% in assay [17].
Consider `Cc1cccc2c1NC(=O)/C2=N\Nc1ccc(S(N)(=O)=O)cc1`, for which the inhibition in assay [1] was 1.39%; in assay [2], 0.81%; in [3], -0.24%; in assay [4], 2.59%; in assay [5], 2.59%; in assay [6], 3.47%. Also, the inhibition was 4.79% in assay [7]; 2.89% in assay [8]; 3.31% in assay [9]; -3.52% in [10]; -0.09% in assay [12]; 1.25% in assay [13]. The inhibition amounted to 2.99% in [14], 7.1% in assay [15], 2.75% in assay [16] and 10.2% in assay [17].

The values are drawn from ChEMBL document CHEMBL1961873, “Compounds: GSK PKIS; Assays: Nanosyn kinase panel” (2012).
